These results are taken from PubChem BioAssay (Tox21).

Inconclusive results are not listed. Calls of active or inactive are those of the source. Unless noted, the call rests on the fitted dose curve; in most records, active means well fitted curve in the direction sought with a large enough effect in the repeat runs; inconclusive means weak or mixed curves; inactive means no such curve, though single readings can be large; an effect the other way counts as inactive or inconclusive.

Assay [1] in a line: qHTS assay for small molecule agonists of the p53 signaling pathway (AID 651631; calls by dose curve; further: nearly all actives have a fitted effect of over 15% in size; further: potency means the concentration at half of the fitted maximal effect). An outline of the steps:
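Agonist mode screen using a stably integrated beta-lactamase gene under p53 response elements in HCT-116 cells. Compound exposure lasts 16 h at 37 °C; fluorescence intensity is measured following 2 h FRET substrate loading.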
Background: In qHTS, concentration-response curves come from the screen itself.

Assay [2] can be described thus: qHTS assay for small molecules that induce genotoxicity in human embryonic kidney cells expressing luciferase-tagged ATAD5 (AID 651632). Further: nearly all actives have a fitted effect of over 15% in size. An outline of the steps:
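Test compounds were delivered by pin tool onto HEK293T reporter cells (2,000/well) expressing ATAD5 fused to luciferase. After 16 hr at 37C, 5% CO2, Amplite was added for 30 min at room temperature and luminescence was measured.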

A short description of assay [3]: qHTS assay for small molecule agonists of the p53 signaling pathway - cell viability (AID 651633; calls by dose curve;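 further: p53RE-bla HCT reporter cells with a stable beta-lactamase p53 reporter; series mostly up to about 83 µM; nearly all actives have a fitted effect of over 30% in size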). An outline of the steps: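 Viability counter-read: CellTiter-Glo luminescence (30 min, room temperature) in the same p53RE-bla plates. These plates had been exposed to compounds for 16 h at 37 C.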
Assay [4] is described as follows: qHTS assay for small molecules that induce genotoxicity in human embryonic kidney cells expressing luciferase-tagged ATAD5 - cell viability (AID 651634; calls by dose curve; further: nearly all actives have a fitted effect of over 25% in size). Put shortly: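 Quantitative high-throughput format. HEK293T cells expressing ATAD5 fused to luciferase were plated at 2,000 cells/well and treated 15.5 hr with compound versus DMSO. Viability was determined by fluorescent live-cell protease substrate, 30 min at 37C.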

Assay [5] is described as follows: qHTS assay for small molecule disruptors of the mitochondrial membrane potential - cell viability (AID 720634; calls by dose curve;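 further: human HepG2 liver cancer cells; series mostly up to about 83 µM; nearly all actives have a fitted effect of over 20% in size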). Put shortly: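 Same-well counter-screen: following the MMP dye addition, CellTiter-Glo was added to 1 hr compound-treated HepG2 cells and luminescence read after 30 min at room temperature.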
The nature of assay [6]: qHTS assay for small molecule disruptors of the mitochondrial membrane potential (AID 720635). Put shortly: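 Mitochondrial membrane potential tracked with Mito-MPS dye, red aggregates (ex 540/em 590 nm) against green monomers (ex 490/em 535 nm). Compound treatment 1 hr at 37C, dye 30 min in HepG2.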
The nature of assay [7]: qHTS assay to test for compound auto fluorescence at 590 nm (red) in HepG2 cells (AID 720674). An outline of the steps: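 Red autofluorescence (Ex/Em 540/590 nm, Rose Bengal sodium equivalents) was measured in HepG2 cells, 2,000 per well in MEM plus 10% FBS, plated overnight at 37 C. Readings were taken 1 hr after adding 23 nL compound or DMSO, at 37 C and 5% CO2.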
A short description of assay [8]: qHTS assay to test for compound auto fluorescence at 535 nm (green) in HepG2 cells (AID 720675).
Assay [9] can be described thus: qHTS assay to test for compound auto fluorescence at 460 nm (blue) in HEK293 cells (AID 720678). An outline of the steps: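 Auto fluorescence in the blue band was quantified as triamterene equivalency. HEK293 cells were seeded at 2,000/well, dosed after a 4-5 hr attachment, and kept overnight at 37C before the 405/460 nm reading.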
Assay [10] can be described thus: qHTS assay to test for compound auto fluorescence at 590 nm (red) in HEK293 cells (AID 720679). An outline of the steps: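 Autofluorescence equivalency to Rose Bengal sodium, 540/590nm, in HEK293 cells exposed overnight to 23 nL compound per well.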

In the case of `CC(=O)O[C@H]1C[C@@H]2CC[C@@H]3[C@H](CC[C@@]4(C)[C@H]3C[C@H](N3CC[N+](C)(C)CC3)[C@@H]4OC(C)=O)[C@@]2(C)C[C@@H]1N1CC[N+](C)(C)CC1`, the Potency result in [1], in assay [2], in [3], in assay [4], in [5] and in assay [6] was “inactive” in each case. In addition, the Potency result in [7], in assay [8], in assay [9] and in assay [10] was “inactive” throughout.
With `O=S(O)CNc1ccc(S(=O)(=O)c2ccc(NCS(=O)O)cc2)cc1`, the Potency result in [1], in assay [2], in assay [3], in assay [4], in assay [5] and in [6] was “inactive” in each case. Further, the Potency result in [7], in [8], in assay [9] and in assay [10] was “inactive” in each case.
On to `C[N+]1(C)CCN(CC(O)(c2ccccc2)C2CCCCC2)CC1` (stereo not given), for which the Potency entry in assay [1], in assay [2], in assay [3], in [4], in assay [5] and in assay [6] was “inactive” throughout. For the same molecule, the Potency entry in assay [7], in assay [8], in assay [9] and in [10] was “inactive” in each case.
Take `CCN(CC)CCOC(=O)c1ccc(N)cc1Cl`: the Potency result in assay [1], in [2], in [3], in assay [4], in assay [5] and in assay [6] was “inactive” in each case. In addition, the Potency result in assay [7], in assay [8], in assay [9] and in [10] was “inactive” each time.
For the molecule `CN1CC(O)c2cc(N=NC(N)=O)c(O)cc21` (stereo not given), the Potency result in assay [1], in assay [2], in [3], in [4], in assay [5] and in assay [6] was “inactive” each time. For the same molecule, the Potency result in [7], in assay [8], in assay [9] and in assay [10] was “inactive” each time.
Consider `c1cnc2cc3c(cc2n1)[C@@H]1CNC[C@H]3C1`, for which the Potency result in assay [1], in [2], in assay [3], in assay [4], in [5] and in assay [6] was “inactive” each time. Besides, the Potency entry in [7], in assay [8], in [9] and in [10] was “inactive” each time.
For `CO[C@@H]1[C@@H](O[C@@H]2O[C@H](C)[C@@H](O[C@H]3C[C@@](C)(O)[C@@H](OC(=O)CC(C)C)[C@H](C)O3)[C@H](N(C)C)[C@H]2O)[C@@H](CC=O)C[C@@H](C)[C@@H](O)/C=C/C=C/C[C@@H](C)OC(=O)C[C@H]1O`, the Potency result in [1], in assay [2], in assay [3], in assay [4], in assay [5] and in [6] was “inactive” in each case. Further, the Potency entry in [7], in assay [8], in [9] and in assay [10] was “inactive” throughout.
`CCN(CC)c1ccc(N=Nc2ccc(S(=O)(=O)N(C)C)cc2)c(S(=O)(=O)NCC[n+]2ccccc2)c1`: the Potency result in assay [1], in [2], in assay [3], in assay [4], in assay [5] and in assay [6] was “inactive” in each case. For the same molecule, the Potency result in assay [7], in assay [8], in assay [9] and in assay [10] was “inactive” throughout.
As to `O.O=C([O-])CC([S-])C(=O)[O-].[Au+].[Na+].[Na+]` (stereo not given), the Potency result in assay [1], in assay [2], in assay [3], in [4], in assay [5] and in assay [6] was “inactive” in each case. The Potency result in assay [7], in [8], in assay [9] and in assay [10] was “inactive” each time.
Turning to `N=C(N)c1ccc(OCCCOc2ccc(C(=N)N)cc2Br)c(Br)c1`, the Potency entry in assay [1], in assay [2], in assay [3], in assay [4], in assay [5] and in assay [6] was “inactive” throughout. The Potency entry in assay [7], in assay [8], in assay [9] and in assay [10] was “inactive” throughout.
Turning to `CCCCOC(=O)C(=O)Nc1cccc(-c2nn[nH]n2)c1`, the Potency result in assay [1], in assay [2], in [3], in assay [4], in [5] and in assay [6] was “inactive” in each case. Moreover, the Potency result in assay [7], in assay [8], in assay [9] and in assay [10] was “inactive” throughout.
Turning to `CC(CN(C)C)CN1c2ccccc2S(=O)(=O)c2ccccc21` (stereo not given), the Potency entry in assay [1], in [2], in [3], in assay [4], in assay [5] and in assay [6] was “inactive” in each case. Further, the Potency entry in assay [7], in [8], in assay [9] and in assay [10] was “inactive” throughout.
As to `CS(=O)(=O)NC(=O)CCC/C=C\C[C@H]1C(=O)C[C@@H](O)[C@@H]1/C=C/[C@H](O)COc1ccccc1`, the Potency result in assay [1], in assay [2], in assay [3], in assay [4], in assay [5] and in [6] was “inactive” throughout. The Potency entry in assay [7], in assay [8], in assay [9] and in [10] was “inactive” each time.
Turning to `CCCCCCCCCCCCCCCCCCOP(=O)([O-])OC1CC[N+](C)(C)CC1`, the Potency entry in assay [1], in assay [2], in [3], in assay [4], in assay [5] and in [6] was “inactive” each time. Besides, the Potency result in assay [7], in [8], in [9] and in [10] was “inactive” each time.
Take `C=C1/C(=C\C=C2/CCC[C@]3(C)[C@@H]([C@H](C)OCCC(C)(C)O)CC[C@@H]23)C[C@@H](O)C[C@@H]1O`: in assay [1], the Potency is 11.9 µM (active). The Potency result in assay [2], in assay [3], in assay [4], in [5], in assay [6] and in assay [7] was “inactive” throughout. Besides, the Potency entry in [8], in [9] and in [10] was “inactive” throughout.
As to `COCC1=C(C(=O)OC(C)OC(=O)OC(C)C)N2C(=O)[C@@H](NC(=O)/C(=N\OC)c3csc(N)n3)[C@H]2SC1` (stereo not given in full), the Potency entry in assay [1], in assay [2], in assay [3], in [4], in [5] and in assay [6] was “inactive” throughout. The Potency result in [7], in assay [8], in assay [9] and in assay [10] was “inactive” in each case.
For `O=P(O)(O)C(Sc1ccc(Cl)cc1)P(=O)(O)O`, the Potency result in [1], in [2], in [3], in assay [4], in assay [5] and in assay [6] was “inactive” each time. Besides, the Potency entry in assay [7], in assay [8], in assay [9] and in assay [10] was “inactive” in each case.
